# Source: PubChem BioAssay
# Sampled rows, rich in hits. Any-hit rate of the full collection: about 3.3%.
# Vaccinia Venus – inhibitors of vaccinia virus (Venus reporter) | Vaccinia virus Venus reporter expression, fluorescence | 330,000 tested, 0.46% active | Potency, µM (top dose mostly 36.5 µM), for inactives: at the top dose activity change, negative = inhibition, usual class: inhibitors; calls by dose curve; tested in A549 cells; further: nearly all actives have a fitted effect of over 30% in size
# VACV mCherry inh – vaccinia inhibition (mCherry reporter); AID 720579; Potency, µM (top dose mostly 36.5 µM), inactives show at the top dose activity change, negative = inhibition, usual class: inhibitors; Vaccinia virus mCherry reporter infection, fluorescence; 310,000 tested, 0.63% active; calls by dose curve; tested in A549 cells; further: nearly all actives have a fitted effect of over 35% in size
# HCV inh – blocks hepatitis C virus. Potency, µM (highest dose often 41.8 µM), for inactives: at the top dose activity change, negative = inhibition, usual class: inhibitors. 340,000 tested, 3.4% active. AID 651820. Huh7.5.1 HCVcc-Cre infection, luciferase reporter, 44 h; active means well fitted inhibition curve with a large enough effect; inconclusive means small, poorly fitted or top-dose-only effect, or another doubt; inactive means no such curve, though single readings can be large or run the other way
#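 Cells seeded at 1,000/well and cultured 4 h, then compounds added followed by HCVcc-Cre virus (~0.5 moi). After 44 h further culture, luciferase substrate was added, plates held 15 min at room temperature, and luminescence read for 15 sec.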
# The depositor's hits bear a star; i = inactive; ? = inconclusive; nt = no result shown; [ ] = another dose, or the depositor's remark. On the % scale 0 is the no-effect control and ±100 the full control effect; potency means the concentration at half of the fitted maximal effect.
SMILES,Vaccinia Venus,VACV mCherry inh,HCV inh
COc1cccc(CNC(=O)Cn2nc(C)c3c(C)n(-c4ccc(C)cc4)nc3c2=O)c1OC,nt,nt,-10%
O=C(c1cn(-c2ccccc2)nc1-c1ccccc1)N1CCN(c2ccccn2)CC1,nt,nt,10µM*
O=C(O)c1cc(=O)c2c3nc4ccccc4oc-3cc(=O)c2[nH]1,-10%,-10%,nt
Cc1ccc(/C=C2\CCOC2=O)cc1,1%,i,-6%
CCOc1ccc(NC(=O)c2ccc(NC(=O)Cc3n[nH]c(=O)c4ccccc34)cc2)cc1,-12%,-8%,-25%
Nc1c(Cl)cc(C2=NCCn3c2c2ccc([N+](=O)[O-])cc2[n+]3[O-])cc1Cl,?,?,10µM*
COc1ccc(S(=O)(=O)c2c(Nc3ccccc3F)sc(C(=O)c3cccc(OC)c3)c2N)cc1,-29%,-17%,nt
O=C(NCc1ccccc1)c1onc(CSc2ccc(Cl)cc2)c1C(=O)NCC1CC1,0%,i,?
Cc1ccc(NC(=O)c2nc[nH]c2C(=O)N[C@H](C)c2ccccc2)cc1,?,-29%,?
CC(=O)Nc1ccc(Nc2nc(-c3ccccc3)nc3ccccc23)cc1,?,-33%,10µM*
O=C(CSC1=NS(=O)(=O)c2ccccc2N1)NCc1ccc(F)cc1,-12%,-19%,7%
CC(Nc1nc(-c2ccccc2)nc2ccccc12)c1ccccc1 (stereo not drawn),?,0%,-30%
CN(C)S(=O)(=O)c1ccc(C(=O)NCc2nnc(SCC(=O)c3ccccc3)o2)cc1,-18%,i,-15%
Cc1ccnc(SCC(=O)Nc2sc3c(c2C#N)CCCC3)n1,?,nt,7.9µM*
CCCn1nc(NC(=O)C2CCCO2)c2cc3ccc(C)cc3nc21 (stereo not drawn),-10%,?,?
Cc1ccc(-n2c3c(cc(-c4nc(-c5ccc(Cl)cc5)cs4)c2=O)C(=O)CC(C)(C)C3)cc1C,-4%,-7%,nt
COc1ccc(CCNC(=O)C2CCN(Cc3nc(-c4ccccc4C)oc3C)CC2)cc1OC,nt,nt,7.9µM*
C[C@@H]1CN(Cc2ccc3c(c2)CN(C(=O)c2ccc(Oc4ccccc4)o2)CCO3)C[C@H](C)O1,-21%,-29%,nt
CCCCNc1c2c(nc3c(-c4ccccc4)c(C)nn13)CCC2,nt,nt,-20%
COc1ccc(C[C@@H]2OC3(C=CC(=O)C=C3)O[C@H]2Cc2ccc(OC)cc2)cc1,10µM*,?,4µM*
Cc1cccc(C)c1NC(=O)COC(=O)C1Cc2ccccc2CN1C(=O)c1ccccc1 (stereo not drawn),-5%,-17%,-1%
O=C1CCCC2=C1Sc1ccc(Cl)cc1N2,nt,nt,11µM*
O=C(/C=C/c1ccc(S(=O)(=O)N2CCOCC2)cc1)Nc1cc(F)ccc1F,-11%,-10%,?
O=C(c1ccccc1-n1cccn1)N1CCOc2c(cc(-c3ncc(C(F)(F)F)cc3Cl)cc2OCC2CCCO2)C1 (stereo not drawn),-5%,-8%,nt
CCCc1ccc(C(=O)NC(=O)c2ccccc2O)cc1,-2%[7.34 µM],i[7.34 µM],?
SMILES,Vaccinia Venus,VACV mCherry inh,HCV inh
COc1cccc(/C=N/NC(=O)Cn2nc(C)c([N+](=O)[O-])c2C)c1O,?,11µM*,?
Cc1cc(N2CCN(Cc3cn(C)nc3-c3cccc(Cl)c3)CC2)cc(C)n1,-28%,-30%,7.1µM*
CNC(=O)c1c(NC(=O)c2ccc(S(=O)(=O)N3CCCC(C)C3)cc2)sc2c1CCC2 (stereo not drawn),-15%,-25%,nt
CN(Cc1ccc2ccccc2c1)C(=O)c1ccc(C(F)(F)F)cc1,4%,-28%,2%
Cc1ccc(-n2ncc(C(=O)NCCN3CCC(Cc4ccccc4)CC3)c2C2CCN(C(=O)OC(C)(C)C)CC2)cc1,11µM*,?,nt
CC1C=CCC2C(=O)N(c3cccc(C(=O)Nc4ccc(Br)cc4)c3)C(=O)C12 (stereo not drawn),-18%,-8%,?
CN(C)C/C=C(\c1ccc(Br)cc1)c1cccnc1,-15%,i,?
Cc1cc(Nc2ccccc2)nc(NCc2ccccc2)n1,?,-31%,?
Cc1ccc(OCCN2CCN(c3ncnc4sc(C)c(C)c34)CC2)cc1,nt,nt,2.5µM*
COc1ccccc1N1CCN(C(=O)NCc2cccc(C(F)(F)F)c2)CC1,1%,-18%,4%
N#CC1=C2SC=C(c3ccc(Br)cc3)N2CCCC1=O,-25%,-10%,11µM*
CCN1C(=O)c2ccccc2S(=O)(=O)c2ccc(C(=O)NCc3ccc(C)cc3)cc21,-9%,-11%,nt
CC(=O)c1cc2c(cc1NS(=O)(=O)c1ccccc1Br)OCO2,-2%,-11%,-21%
CCOC(=O)c1c(C)oc2ccc(O)c(CN(C)C)c12,-10%,nt,14%
Cc1ccc(Cn2c(N)nc3ccccc32)cc1,-13%,-18%,10µM*
CC(=O)C1=C(C)OC(N)=C(C#N)C1c1cc2cccc(C)c2nc1Cl (stereo not drawn),nt,nt,13%
Cc1cc(N2CCC(C)CC2)n2nc(C)c(-c3ccccc3)c2n1,nt,nt,-19%
COc1ccccc1-c1ccnc(-n2ncc(C(=O)NC3CCCN(Cc4ccccc4)C3)c2C)n1 (stereo not drawn),3%,-16%,nt
O=S(=O)(c1ccc(N=C2NN=C(c3cc(F)ccc3F)CS2)cc1)N1CCOCC1,-22%,?,22µM*
Cc1ccccc1Cn1c(O)c(N=NC(=S)Nc2ccccc2F)c2ccccc21,nt,nt,2.2µM*
COc1cc(/C=C2\C=Cc3ccccc32)cc(OC)c1OC,-7%,-7%,nt
Cc1ccc(-c2cc(-c3ccccc3Cl)[nH]n2)c(O)c1,-21%,-24%,?
COc1cccc(C2c3[nH]c4ccccc4c3C[C@H]3C(=O)N(c4ccccc4C(=O)N4CCC[C@H]4C(=O)O)C(=O)N23)c1 (stereo partly drawn),5%,7%,2.2µM*
CCOC(=O)C1CCN(C(c2cccc(F)c2)c2c(O)cc(C)n(CCOC)c2=O)CC1 (stereo not drawn),-2%,-5%,nt
CCOC(=O)C1(C)C=C(Nc2cccc(C)c2)C(=O)N1c1ccccc1 (stereo not drawn),6%,-12%,nt
SMILES,Vaccinia Venus,VACV mCherry inh,HCV inh
CCOc1ccc(S(=O)(=O)Nc2cnc3ccccc3c2)cc1,-5%,?,1.8µM*
CC(C)CC(=O)Nc1ccc(S(=O)(=O)N2CC3CC(C2)c2cccc(=O)n2C3)cc1 (stereo not drawn),-11%,-1%,-8%
Cc1cn2c(=O)c(S(=O)(=O)NCc3ccccc3Cl)c(C)nc2s1,-18%,-19%,nt
CCOc1cc2ccccc2cc1C(=O)OCC(=O)Nc1ccc(Br)cc1,-11%,-2%,nt
Cc1ccc2c(c1)C/C(=C/c1ccc(N(C)C)cc1)C2=O,15%,11%,nt
CCCC(=O)Nc1nc2ccc(NC(=O)c3ccc(Br)o3)cc2s1,?,nt,7.9µM*
Cc1ccc(CN2COc3ccc4c(C)cc(=O)oc4c3C2)cc1,-1%,-13%,nt
COc1cc2ncc(-c3ccccc3)nc2cc1OC,-19%,-2%,nt
Cc1ccccc1C(=O)N1CCN(c2ccc(NC(=O)c3ccco3)cc2)CC1,17%,-13%,-3%
CN1C(=O)C(C)(C)c2cc(S(=O)(=O)N3CCCC(C(=O)Nc4ccc(Cl)cc4)C3)ccc21 (stereo not drawn),?,?,11µM*
COc1ccc(OC)c(CN2CCOc3ccc(CN4CCC(O)(c5cccnc5)CC4)cc3C2)c1,4%,-14%,nt
